The list is not random: actives were taken first. Their share in the collection is about 9.2%.
NPC1 prom act = qHTS Assay for NPC1 Promoter Activators; 320,000 compounds, 2.4% hits; Potency, µM (doses to about 9.22 µM), usual class: activators; Huh7 NPC1 promoter luciferase reporter, 24 h; note: nearly all actives have a fitted effect of over 60% in size
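Luminescence read-out of NPC1 promoter-driven luciferase in stably transfected Huh7 cells; compounds delivered in DMSO and left 24 h at 37C, 5% CO2, qHTS titration format.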
SMN2 splice up = qHTS Assay for Enhancers of SMN2 Splice Variant Expression; HEK293 SMN2-luciferase splicing reporter, luminescence, 30-36 h; 210,000 compounds, 2.8% hits; Potency, µM (top dose mostly 46.1 µM), hits mostly activators; AID 1458, 2008; note: nearly all actives have a fitted effect of over 55% in size
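HEK293 cells carry an SMN2 minigene-luciferase reporter in which exon 7 inclusion puts luciferase in frame. Cells were seeded at 2000 cells/well, attached for 10-12 hours, then exposed to compounds for 30-36 hours at 37C before ONE-Glo luminescence.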
Rab9 prom act = qHTS Assay for Rab9 Promoter Activators. Huh7 Rab9 promoter-luciferase reporter, luminescence, 24 h. Potency, µM (top dose mostly 9.22 µM), hits mostly activators. 320,000 compounds, 2.8% hits; note: nearly all actives have a fitted effect of over 60% in size
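Promoter activation is measured as luciferase luminescence in Huh7 cells stably transfected with a Rab9 promoter–luciferase construct, following 24 h compound exposure at 37 °C and 10 min reagent incubation at ambient temperature.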
ELG1 DNA repair = qHTS screen for small molecules that inhibit ELG1-dependent DNA repair in human embryonic kidney (HEK293T) cells expressing luciferase-tagged ELG1. HEK293T ELG1-luciferase reporter, luminescence, 16 h; DNA damage induced by 5-fluorouridine. Potency, µM (doses to about 46.1 µM), usual class: inhibitors. 330,000 compounds, 2.3% hits; note: nearly all actives have a fitted effect of over 55% in size
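Cells (2,000 per well) received 5-fluorouridine plus test compound or DMSO and were incubated 16 hr at 37 °C, 5% CO2. Luciferase activity was read by luminescence 30 min after ONE-Glo addition; signal suppression marked inhibition of damage-induced ELG1 function.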
FLuc modulator = qHTS profiling assay for firefly luciferase inhibitor/activator using purifed enzyme and Km concentrations of substrates (counterscreen for miR-21 project). Luciferin 4-monooxygenase (Photinus pyralis), P08659. purified FLuc, Km substrates, luminescence inhibition. Potency, µM (top dose mostly 57.5 µM), most hits filed as inhibitors. 360,000 compounds, 6.9% hits. AID 588342, 2011; note: nearly all actives have a fitted effect of over 55% in size
Target sequence (P08659 whole entry, looked up): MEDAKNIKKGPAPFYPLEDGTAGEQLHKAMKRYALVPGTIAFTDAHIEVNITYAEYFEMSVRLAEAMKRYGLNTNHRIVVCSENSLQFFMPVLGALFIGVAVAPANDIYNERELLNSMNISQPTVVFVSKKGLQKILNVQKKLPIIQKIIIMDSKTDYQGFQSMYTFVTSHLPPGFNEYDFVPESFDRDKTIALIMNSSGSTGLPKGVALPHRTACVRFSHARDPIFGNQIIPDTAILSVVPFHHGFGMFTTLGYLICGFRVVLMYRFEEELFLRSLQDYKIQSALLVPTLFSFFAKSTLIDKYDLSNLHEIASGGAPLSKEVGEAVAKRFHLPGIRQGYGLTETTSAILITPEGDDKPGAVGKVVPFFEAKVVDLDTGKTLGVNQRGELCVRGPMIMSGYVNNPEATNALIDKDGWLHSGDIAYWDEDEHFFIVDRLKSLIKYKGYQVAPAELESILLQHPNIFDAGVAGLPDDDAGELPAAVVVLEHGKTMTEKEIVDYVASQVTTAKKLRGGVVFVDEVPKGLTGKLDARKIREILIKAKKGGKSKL
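Biochemical qHTS of compounds, final roughly 60 µM downward over six points, against 10 nM purified firefly luciferase using Km concentrations of substrates (10 uM D-luciferin, 10 uM ATP) in Tris acetate pH 7.5 buffer; luminescence output.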
ELG1 genotox = qHTS screen for small molecules that induce genotoxicity in human embryonic kidney (HEK293T) cells expressing luciferase-tagged ELG1; Potency, µM (titrated, usually from 46 µM), actives largely listed as activators; HEK293T ELG1-luciferase reporter, luminescence, 16 h; AID 504466, 2011; 330,000 compounds, 1.3% hits; note: nearly all actives have a fitted effect of over 60% in size
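HEK293T cells expressing luciferase-tagged ELG1 were exposed to compound or DMSO vehicle for 16 hr at 37 °C and 5% CO2. Luciferase activity was then measured with ONE-Glo after 30 min at room temperature.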
Hits are given with their value; – = inactive; ? = inconclusive; · = no result given; ! = not active in a repeat; [ ] = dose if it differs, or a comment. Calls come from the whole dose curve; as a rule, active = well fitted curve in the direction sought with a large enough effect; inconclusive = small, poorly fitted or top-dose-only effect, or another doubt; inactive = no such curve, though single readings can be large; an effect the other way counts as inactive or inconclusive.

SMILES	NPC1 prom act	SMN2 splice up	Rab9 prom act	ELG1 DNA repair	FLuc modulator	ELG1 genotox
CC(C)n1c(SCC(=O)Nc2ccccc2N2CCOCC2)nc2c1c(=O)n(C)c(=O)n2C	–	–	–	?	–	–
O=C(C1CCCN(S(=O)(=O)c2cccc3nsnc23)C1)N1CCc2ccccc2C1 (stereo not given)	–	–	–	16.4µM	–	–
CCOC(=O)C1CCCN(CCC(=O)Nc2cccc(C)c2)C1 (stereo not given)	3.5µM	–	3.2µM	?	15µM!	?
[O-]/[N+](=C\c1ccccc1)c1ccc(Br)cc1	–	·	–	?	?	?
CCOC(=O)c1c(C)[nH]c(C2=NNC(=Nc3ccccc3OC)SC2)c1C	2.5µM	11µM	?	?	9.5µM	–
CCC1CCC(C(=O)NC(C(=O)NCCN(CC(C)C)CC(C)C)C(C)C)CC1 (stereo not given)	·	–	·	·	–	·
c1ccc(-c2nc(NCc3ccco3)c3ccccc3n2)nc1	–	–	–	7.31µM	–	–
Cn1cccc1/C=N/NC(=O)c1ccccn1	?	·	3.55µM	?	13.5µM	?
Oc1sc(C=Nc2ccccc2)c2ccccc12	?	8.91µM	?	?	6.01µM	?
Cc1ccc(C)c(OCCC(=O)OCC(=O)NNC(=O)c2ccccc2)c1	–	·	–	–	–	–
O=C(Nc1nc(-c2ccccc2)cs1)C1COc2ccccc2O1 (stereo not given)	–	–	–	–	–[2.3 µM]	–
O=C(OCC(=O)N1CCCC1)c1ccccc1OCc1ccccc1	–	13µM	–	?	17µM	?
O=C(Nc1nnc(C2CC2)s1)c1cc2c(s1)CCCCCC2	–	?	–	?	–	–
COc1ccc(-c2cc3nc(C)c(CCC(=O)Nc4ccccc4C(C)=O)c(C)n3n2)c(OC)c1	·	–	·	·	–	·
Cc1nc(-c2ccccc2)nc2[nH]c(-c3ccccc3)cc(=O)c12	–	–	–	?	–	–
CCCCOc1ccc(-c2cc3c(=O)n(CC(=O)Nc4ccc(Cl)cc4Cl)ccn3n2)cc1	·	–	·	·	–	·
Nc1ccc(C(=O)N/N=C/c2c[nH]c3ccccc23)cc1	–	·	–	–	13µM	–
Cc1c(C2=CCN(S(=O)(=O)c3ccc(CC(C)C)cc3)CC2)c2ccccc2n1CC(=O)N1CCCC1	·	–	·	·	–	·
Cc1nc2c(C(=O)NCc3ccc4c(c3)OCO4)cnn2c(C)c1Cc1ccc(F)cc1Cl	–	–	–	21µM	–	–
Cc1occc1-c1nc(-c2ccccn2)no1	?	11.2µM	1.58µM	?	4.78µM	?
CCC(Sc1nc2cc3c(cc2c(=O)n1CCCCCC(=O)NCc1ccc2c(c1)OCO2)OCO3)C(=O)NCCCOC (stereo not given)	·	·	·	·	–	·
CSCCC(NC(=O)CCC(=O)OCC(=O)[C@@]1(O)CCC2[C@@H]3CCC4=CC(=O)C=C[C@]4(C)C3[C@@H](O)C[C@@]21C)C(=O)O (stereo not given in full)	–	·	–	–	–	–
CN1CCN(C(=O)c2ccc(CNS(=O)(=O)c3ccc(F)c(Cl)c3)cc2)CC1	–	·	–	–	–	–
COc1ccc(NC(=O)CSc2nnc(-c3cccnc3)s2)cc1	–	·	–	–	–	–
COc1ccc(CCN(C)C(=O)CNC(=O)c2ccc3c(c2)OCO3)cc1OC	–	·	–	–	–	–
SMILES	NPC1 prom act	SMN2 splice up	Rab9 prom act	ELG1 DNA repair	FLuc modulator	ELG1 genotox
O=C(CSc1nnc(NCc2ccccc2)s1)c1ccco1	–	–	–	–	15µM	–
COc1cc(OC)c2cc(C(=O)N/N=C/c3cccc(OC)c3O)[nH]c2c1	–	·	–	?	?	?
O=C(Nc1ccc(F)cc1)N1CCN(C(=O)c2nsc3ccccc23)CC1	·	·	·	·	–	·
CCOc1ccc(NC(=O)Nc2cccc(C)n2)cc1	3.5µM	–	2.5µM	?	?	–
C=CCn1c(-c2ccc(OC)cc2)csc1=Nc1c(C)n(C)n(-c2ccccc2)c1=O	–	–	–	20.6µM	–	–
COc1ccc(-n2nnc3c(SCC(=O)Nc4ccc5c(c4)OCCO5)ncnc32)cc1	–	–	–	–	7.57µM	–
O=C(NCCc1ccccc1)C1CCN(c2nc3ccccc3o2)CC1	–	–	–	?	–	–
O=C(COc1ccc(S(=O)(=O)N2CCCCC2)cc1)Nc1ccccc1F	–	·	–	–	–	–
Oc1ccc(-c2nccc(-c3ccc(Cl)cc3)n2)cc1	–	–	–	?	17µM	?
O=C(Nc1nnc(-c2cc(Cl)ccc2Cl)o1)c1ccco1	–	·	–	?	6.01µM	?
O=C(Nc1ccc(O)c2c(=O)cc(-c3cccc(Cl)c3)oc12)c1ccc(F)cc1	–	·	–	–	–	–
CC1(C)CC(=O)C=C(c2ccc3ccccc3c2)C1	–	·	–	?	?	–
COc1ccc(/C=C/C(=O)NNC(=O)c2ccncc2)c(OC)c1	–	·	–	?	13µM	–
Cn1c(=O)c2c(nc(SCC(=O)c3ccccc3F)n2C)n(C)c1=O	–	–	–	–	–	–
CCc1ccc(C(=O)Nc2ccc(C)c(NS(C)(=O)=O)c2)cc1	?	·	–	?	12µM	–
O=C(CN1C(=O)c2ccccc2S1(=O)=O)c1ccc(F)cc1	?	·	?	–	13.5µM	–
C/C(=N/OC(=O)c1cccc(Cl)c1)c1nccs1	–	–	–	–	2.13µM	–
Cc1ccc(C(=O)NCCS(=O)(=O)N2CCN(c3ccccc3F)CC2)cc1[N+](=O)[O-]	–	·	–	20.6µM	–	–
CSC(=S)N/N=C/c1ccc(N(C)C)cc1	–	–	–	?	2.7µM	?
ClCC1CN(Cc2ccccc2Cl)CCO1 (stereo not given)	–	·	–	–	–	–
COc1ccc(-c2cc3cc(OC)c(OC)cc3c(C)n2)cc1	?	·	?	–	17µM	–
COc1cc(C(=O)NC(=S)Nc2nc(-c3ccc(F)cc3)cs2)cc(OC)c1OC	–	·	–	–	–	–
N/C(=N\OC(=O)c1cc([N+](=O)[O-])ccc1Cl)c1ccccn1	–	·	–	?	24µM	–
Cc1cc(C)c(NC(=O)CN(C)C(=O)C2CC(=O)N(c3cccc4ccccc34)C2)c(C)c1 (stereo not given)	–	·	–	–	–	–
O=C(Nc1c(C(=O)Nc2cccc(C(F)(F)F)c2)oc2ccccc12)c1cc(=O)c2ccccc2o1	·	–	·	·	–	·
Cc1ccc(N(CC(=O)NCCc2ccccc2)S(=O)(=O)N(C)C)cc1	·	–	·	·	–	·
COc1cccc(/C=C/C(=O)OCC(=O)c2cc(C)n(CC3CCCO3)c2C)c1OC (stereo not given)	–	·	–	?	13µM	–
Cc1ccc(NC(=O)c2sc3nc(-c4cccs4)ccc3c2N)cc1F	·	–	·	·	–	·
COC(=O)Cn1cnc2scc(-c3ccc(C)cc3)c2c1=O	–	·	–	–	–	–

From PubChem
